In all, about 33,000 sequences were measured (“E-score (-0.5 to 0.5)”: median about -0.035, highest 2% from about 0.35 on). The sample holds the highest values, similar sequences and a random draw of the others, so the mix is not that of the screen.
molecular target: T1, Pdr3 (UniProt P33200); assay: PBM E-score (8-mer binding enrichment) (E-score (-0.5 to 0.5)); higher = stronger / more preferred TF binding; conditions: protein concentration: 200 nM; construct: GST-full length
T1 sequence: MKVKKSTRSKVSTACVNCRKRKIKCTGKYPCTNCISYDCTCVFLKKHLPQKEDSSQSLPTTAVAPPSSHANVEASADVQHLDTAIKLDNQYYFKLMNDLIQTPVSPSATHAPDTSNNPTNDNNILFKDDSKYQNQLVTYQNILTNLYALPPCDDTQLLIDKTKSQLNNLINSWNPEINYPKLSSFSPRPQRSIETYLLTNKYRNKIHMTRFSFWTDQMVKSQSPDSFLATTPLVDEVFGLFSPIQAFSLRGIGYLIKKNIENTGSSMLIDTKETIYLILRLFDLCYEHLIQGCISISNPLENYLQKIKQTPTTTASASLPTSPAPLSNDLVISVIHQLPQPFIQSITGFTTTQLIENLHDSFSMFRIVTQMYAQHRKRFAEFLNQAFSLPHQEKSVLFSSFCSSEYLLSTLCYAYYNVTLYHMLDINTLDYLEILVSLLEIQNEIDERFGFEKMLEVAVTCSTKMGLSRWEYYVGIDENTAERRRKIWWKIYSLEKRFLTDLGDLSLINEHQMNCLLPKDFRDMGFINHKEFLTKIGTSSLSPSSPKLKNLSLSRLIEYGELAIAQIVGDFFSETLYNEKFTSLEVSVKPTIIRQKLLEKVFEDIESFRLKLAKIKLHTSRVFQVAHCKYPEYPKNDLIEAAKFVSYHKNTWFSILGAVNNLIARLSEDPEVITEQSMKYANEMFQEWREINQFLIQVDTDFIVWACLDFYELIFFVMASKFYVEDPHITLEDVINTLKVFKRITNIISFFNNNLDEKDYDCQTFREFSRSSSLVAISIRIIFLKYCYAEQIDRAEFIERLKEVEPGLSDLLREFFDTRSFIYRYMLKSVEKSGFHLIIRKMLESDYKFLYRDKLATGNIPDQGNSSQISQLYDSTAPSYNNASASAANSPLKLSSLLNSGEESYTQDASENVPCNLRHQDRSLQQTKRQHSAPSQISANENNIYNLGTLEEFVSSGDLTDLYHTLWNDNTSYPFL
Description: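 Universal 'all 10-mer' protein binding microarrays (Agilent AMADID 015681) probed with GST-tagged S. cerevisiae TFs (full-length or DBD) made by in vitro transcription/translation (PURExpress), about 100-200 nM. Bound TF was detected with fluorescent anti-GST. Each ungapped 8-mer (which stands for itself and its reverse complement) is scored by the PBM enrichment score (E-score), a modified Wilcoxon-Mann-Whitney statistic from -0.5 to +0.5, computed with the Universal PBM Analysis Suite. Scale: above 0.35 generally sequence-specific binding.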

Sequence | PBM E-score
ACGATCCA | -0.0267
AGCCGGTG | 0.187
GTGGGAAA | -0.0227
ATGTCCGG | 0.375
CGGTGCCA | -0.115
CCGTGTCA | 0.24
ACAGTTAC | -0.111
GCCGGATA | 0.368
ATGGAAGC | 0.179
GAAACGGA | 0.395
CGGAATCC | 0.461
TCAACACA | -0.0355
TGCATAAA | -0.00866
CACGGACG | 0.324
CAGAAGGC | 0.0006
GCAACGTA | -0.192
ATGCCCTC | -0.0557
GAGACTCC | 0.0113
ATCGGAGG | 0.0523
AAGGAAAC | 0.0238
CACCGGAG | 0.253
CGCGGAAA | 0.476
AGGGAATG | -0.0936
GCCACGGC | 0.0607
ACTCCGTG | 0.282

Sequence | PBM E-score
TCCGTCGA | 0.39
CGGAAGTA | 0.393
AGCCGGAG | 0.362
CCCACGGC | 0.0935
AAATAGTA | 0.152
AACTCCGG | 0.416
AGTTCTGG | -0.0246
AACTCGGA | 0.296
AGGGAATC | 0.00236
CGCCCTCC | 0.0638
ATCTCCGG | 0.4
CCTGCAGA | -0.0209
CGATTGCG | 0.202
AGCATTCA | -0.0565
CTACGGAG | 0.246
CGTTAAGA | -0.136
ACCGGAGC | 0.356
CGGAGCCG | 0.369
AAATTCCC | 0.144
ACGGGGAA | 0.204
CCGGAAGG | 0.421
ACAGTTCT | 0.082
ATCAACGG | 0.247
ACCGGACT | 0.285
CCAGGAAA | -0.0248

Sequence | PBM E-score
AGGCGCCG | 0.161
AAGATTGA | -0.131
CCCGGGAC | 0.451
AAACGCGG | 0.245
ACTCCTGG | -0.134
AATCTTGT | 0.126
ATTACGGA | 0.361
CCGGCCGA | 0.372
GATTTCCC | 0.143
TCGGGAAA | 0.309
ACGGATCC | 0.445
GTCGGAAC | 0.458
ACTGACCG | -0.00211
CTAACGGA | 0.389
CGGCGGAG | 0.372
GCTAGAGC | -0.272
ATTCCCCG | 0.28
AGGGATTA | -0.132
CGGTCTTC | 0.123
CTGCGGCA | 0.0359
GGGTCCGA | 0.234
CCACCCCG | 0.165
AACTCGCT | 0.0814
GCGGATAA | 0.342
ACGAATAT | 0.0203

Sequence | PBM E-score
ACCGCGTA | 0.174
AGAGCGAC | -0.135
AGGAGGCA | -0.127
ACAATGCT | -0.171
GTGCCTAA | -0.288
ACTCGGAA | 0.427
GATCGGGA | 0.171
AGGAAGCG | 0.0228
CGGAAGAA | 0.378
ACCCGTTG | 0.0389
CAGCGGCG | 0.154
CTGATGCA | 0.0307
TACGGGCA | 0.00013
TAATGCAA | -0.241
CGTCCGGA | 0.433
AACCGGGG | 0.199
ATGGAACA | -0.0996
CACGGGCC | 0.196
CCGCGGCC | 0.459
AAACGGAC | 0.189
CGGAAGGA | 0.396
CGGAAGAG | 0.365
ACCACGGC | 0.135
ACTTTCAG | -0.184
CCCACCCC | 0.198

Sequence | PBM E-score
AGTTGACG | -0.0734
GCGGAGCC | 0.296
ACCCGTAT | 0.0405
CGAGATAC | 0.128
CACCCGTC | 0.215
AAGGAAGA | -0.2
GTCGGAAA | 0.416
CCGGAGAG | 0.363
ACTCCGCA | 0.154
AAGGTTGC | -0.0716
ACCCGGCA | 0.256
AACGGGAG | 0.179
CCGGGAAC | 0.362
GAGCCGGA | 0.362
ACAGTAAA | -0.0539
CCAACGGC | -0.0155
GAGGAACC | 0.0227
ACACAGTC | -0.0508
CTCAGAAC | -0.135
ATACCGCC | 0.212
ACCGGGGA | 0.0294
ATAACGGG | 0.0143
CCGGTCCA | 0.0798
ATCGGATC | 0.301
AGGAAGGC | -0.185

Sequence | PBM E-score
CCTCCCGA | 0.103
ACCTACGC | -0.0495
CGGTACCG | 0.362
CATCCCCG | 0.354
CTAACGGC | -0.00464
CCGCGCGA | 0.303
CATCCGGG | 0.261
CAATTCCG | 0.435
CACAGAAG | -0.109
GCCACGGA | 0.415
ATCCGGGG | 0.389
ATCCGTTC | 0.322
CATTCCAA | -0.102
TCGGAAGA | 0.359
CCCTCGGC | 0.173
ATCCGCCA | 0.185
GGCAGAAC | 0.123
TCGGTAGA | -0.027
ATCAAAGA | -0.143
ACTAGGGA | -0.253
CCACGGAC | 0.34
AGGAACTC | 0.0544
CTACTGTA | -0.136
AAGCGCTT | 0.21
TACCGGCA | 0.214

Sequence | PBM E-score
CGTCGGAA | 0.411
GCAGGGAA | 0.0453
ACGTTCCA | 0.0623
CCGAATCC | 0.336
CGGAATAC | 0.427
TCTCGTCA | -0.0279
CAATCCGA | 0.271
GAGACCGA | 0.0506
ATGTCGGC | -0.0499
AACGAGAA | -0.0948
AATCCCAT | -0.0271
AGTATGCC | -0.0201
ACGCCTGA | -0.148
AGAACGGA | 0.316
AGGAAAGC | -0.105
ATCGACCA | -0.176
ACGGCCCG | 0.22
CCGCGCGG | 0.473
CGCTCCAA | -0.0785
CGCGGCTC | 0.344
AGGGATTC | -0.0434
GGGAATAC | 0.162
CAGGAAAC | -0.0475

Source: the supplement of paper PMC3334620
